Assay in all cases: NCI-60 one-dose screen, 48 h (100 = growth as untreated, 0 = no growth, -100 = all killed)
What all share (conditions): 10 µM unless noted

Test [1] deals with NCI-H23 lung.
The test system of test [2] is NCI-H226 lung.
In test [3] the test system is NCI-H322M lung.
Test [4] relates to HOP-62 NSCLC.
The test system of test [5] is NCI-H460 lung.
Test [6] deals with NCI-H522 lung.
In test [7] the test system is A549/ATCC NSCLC.
In test [8] the test system is 786-0 renal.
Test [9] has as its system DU-145 prostate.
Test [10] concerns K-562 leukemia.
In test [11] the test system is MALME-3M melanoma.
The subject of test [12] is MDA-MB-231 breast.
The test system of test [13] is RXF 393 renal.
The test system of test [14] is SF-268 CNS.
Test [15] has as its system SF-295 CNS.
Test [16] deals with SF-539 CNS.
For test [17], the system named is UACC-257 melanoma.
For test [18], the system named is M14 melanoma.

This is part of a sample that, as a whole, favours compounds with a hit. Of some 83,000 tested, about 20% had one in any assay.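 Single-dose data. Exposure time 48 hours. Values below 10 considered active.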 Unmarked numbers belong to inactive results. Calls of active or inactive are those of the source.

With `O=C(Nc1ccncc1)C(=O)c1cn(S(=O)(=O)c2cccc(Cl)c2F)c2ccccc12`, the growth in test [1] was 63.7%; in test [2], 75%; in test [3], 96.7%; in [4] it was 89.6%; in [5], 90%; in test [6], 35.2%. Further, the growth in test [7] was 82.8%; in test [8], 77.3%; in test [9], 96.9%; in test [10], 23.9%; in [11], 53.7%; in [12], 78.2%. The growth in [13] is 92.5%; in test [14] it was 80.6%; in test [15], 67.9%; in test [16], 83.2%; in test [17], 89.6%; in [18], 59.2%.
Turning to `CCCCCCCCCCCCCCCC1=NCCN1`, the growth in test [1] is 72.5%; in test [2] it was 80.6%; in test [3] it was 76.6%; in test [4], 55.3%; in test [5] it was 32.5%; in test [6] it was 74%. For the same molecule, the growth in [7] was -15.4% (active); in test [8], 78.8%; in test [9], 72.6%; in [10], 3.78% (active); in test [11] it was 103%; in test [12], 30.6%. In addition, the growth was 60.6% in [13]; 71.3% in test [14]; 90.9% in test [15]; 72.5% in [16]; 99.9% in test [17]; 72.3% in test [18].
For the molecule `O=C(Nc1ccc([N+](=O)[O-])cc1)c1cc2ccccc2cc1O`, the growth in test [1] is -35.7% (active); in test [2], 1.68% (active); in test [3] it was 3.46% (active); in [4] it was 13%; in test [5] it was -33% (active); in test [6], -31.5% (active). Besides, the growth is -6.53% (active) in [7]; -24.2% (active) in [8]; 103% in test [9]; 0.836% (active) in test [10]; -21.5% (active) in test [11]; -35.5% (active) in test [12]. The growth in [13] is -10.4% (active); in [14] it was 92.5%; in test [15], -20.6% (active); in test [16] it was 2.51% (active); in test [17], -33.3% (active); in test [18], -11.4% (active).
With `O/N=C/c1ccncc1`, the growth in test [1] was 101%; in test [2], 107%; in test [3], 110%; in test [4] it was 104%; in [5], 106%; in test [6] it was 83.7%. Further, the growth in test [7] was 96.5%; in test [8] it was 109%; in test [9] it was 103%; in test [10], 106%; in test [11], 98.7%; in test [12] it was 118%. Besides, the growth is 122% in [13]; 111% in [14]; 96% in [15]; 115% in [16]; 100% in test [17]; 115% in test [18].
Turning to `O=C1OCC2=C1C(c1ccccc1)c1cc3c(cc1N2CCO)OCO3` (stereo unspecified), the growth in test [1] is 42.5%; in [2], 49%; in [3] it was 85.8%; in test [4], 40.3%; in [5], -3.16% (active); in test [6] it was -23.7% (active). The growth in test [7] is 58.7%; in [8], 32.1%; in [9] it was 69.4%; in test [11] it was 50%; in test [12], 52.2%; in test [13], 24.8%. The growth in [14] is 49%; in test [15], -12.8% (active); in test [16], -0.802% (active); in test [17] it was 58.3%; in test [18], 3.99% (active).
For `NC(N)=N/N=C/c1ccc(Cl)cc1`, the growth in test [1] was 99.7%; in [2], 80.1%; in test [3], 105%; in [4], 75%; in test [5] it was 53.6%; in [6], 79.9%. Besides, the growth is 92.1% in [7]; 97.1% in test [8]; 73.8% in test [9]; 14% in test [10]; 88.3% in test [11]; 97.5% in test [12]. Further, the growth is 89.3% in [13]; 68.5% in [14]; 81.9% in test [15]; 99.1% in [16]; 80.7% in test [17]; 66.2% in test [18].
For the molecule `Cc1cc([N+](=O)[O-])c(C)cc1N`, the growth was 103% in test [1]; 101% in test [2]; 107% in [3]; 103% in test [4]; 109% in test [5]; 77.5% in test [6]. Further, the growth was 104% in test [7]; 103% in [8]; 115% in [9]; 100% in test [10]; 104% in [11]; 90.3% in test [12]. Also, the growth in test [13] was 105%; in [14], 105%; in test [15], 109%; in test [16], 105%; in test [17] it was 109%; in [18], 104%.
Turning to `Nc1c(C(=O)Nc2ccccc2)sc2nc3c(cc12)C(=O)CCC3`, the growth in test [1] was 39.5%; in [2], 68%; in test [3], 67.1%; in [4], 39.9%; in [5], 12.9%; in test [6], -33.8% (active). Moreover, the growth in test [7] is 19.7%; in [8], 36.2%; in test [9], 0.618% (active); in test [10], 17.1%; in test [11] it was 76.2%; in test [12], 52.1%. For the same molecule, the growth was -9.9% (active) in [13]; 53.4% in [14]; -12.4% (active) in [15]; 0.845% (active) in test [16]; 52.8% in test [17]; 1.11% (active) in [18].
Take `CCC(=O)OCc1ccc(OC)cc1`: the growth was 99% in test [1]; 101% in test [2]; 110% in test [3]; 109% in test [4]; 111% in test [5]; 106% in test [6]. Besides, the growth is 107% in test [7]; 101% in test [8]; 123% in test [9]; 94.4% in test [10]; 124% in [11]; 101% in test [12]. Moreover, the growth in [13] is 118%; in test [14] it was 115%; in test [15] it was 101%; in test [16] it was 93.5%; in [17] it was 96.6%; in [18] it was 100%.
In the case of `COc1ccccc1/C=N\Nc1ccc([N+](=O)[O-])cn1`, the growth is 101% in [1]; 98.7% in test [2]; 107% in test [3]; 106% in [4]; 123% in test [5]; 101% in test [6]. In addition, the growth in test [7] is 105%; in [8], 105%; in [9], 114%; in [10], 112%; in test [11], 117%; in test [12], 103%. The growth in test [13] was 115%; in test [14] it was 105%; in test [15], 96.3%; in test [16], 98.7%; in [17], 108%; in test [18], 94.4%.
As to `CCCCCCCCCCCCNC(=O)N[C@H](C(=O)N[C@H]1/C=C/OCCNC(=O)/C=C/[C@H](C(C)C)NC1=O)C(C)C`, the growth in test [1] was 60.4%; in [2], -3.01% (active); in test [3], 97.1%; in test [4], 76.7%; in test [5], 82.6%; in [6] it was 47.6%. Also, the growth in test [7] is 94.7%; in test [8] it was 99.8%; in test [9] it was 66.9%; in test [11], 71%; in test [12], 81.2%; in [13], 83.6%. Further, the growth is 46.2% in test [14]; 95.2% in test [15]; 54.6% in test [16]; 93.1% in [17]; 87.2% in [18].
Consider `CCOC(=O)C1C(=O)C=C(c2ccccc2)CC1c1sc(N(C)Cc2ccccc2)nc1Cl` (stereo unspecified), for which the growth in test [1] is 89.1%; in [2], 85.8%; in [3] it was 91.2%; in test [4] it was 85.6%; in test [5] it was 93.3%; in test [6], 73.5%. Also, the growth in test [7] was 83.8%; in test [8] it was 93.2%; in test [9], 107%; in test [10], 73%; in [11], 120%; in test [12], 82.9%. Besides, the growth was 91.7% in test [13]; 89.6% in test [14]; 94.4% in test [15]; 105% in [16]; 90.3% in test [17]; 94.7% in test [18].
For the molecule `CC(C)(C)[Si](C)(C)OC1[C@@H](O[Si](C)(C)C(C)(C)C)[C@@H](CNC(=O)NC(=O)NC(=O)CCl)O[C@H]1n1cnc2c(NC(=O)Nc3ccccc3)ncnc21` (stereo partly specified), the growth in [1] is -35.6% (active); in test [2], 88.2%; in test [3], 103%; in [4] it was 36.7%; in [5], 43.5%; in [6], -78.6% (active). For the same molecule, the growth is 55.8% in [7]; 26.6% in [8]; 87.5% in test [9]; 47.1% in test [10]; -78.7% (active) in test [11]; -28.3% (active) in [12]. Further, the growth in test [13] was 21.9%; in [14], 47.1%; in [15], -20.6% (active); in test [16], 82.7%; in test [17] it was 97.8%; in [18] it was 64.7%.
For `O=c1nc(-c2ccccc2)c2cc(-c3ccc(N4CCOCC4)cc3)ccc2[nH]1`, the growth is 86.3% in test [1]; 72.1% in test [2]; 68.9% in test [3]; 73.7% in test [4]; 79.7% in test [5]; 68.3% in test [6]. Besides, the growth in [7] is 64.3%; in test [8] it was 78.6%; in test [9], 79.7%; in test [10] it was 71.8%; in [11] it was 98.4%; in test [12], 78.4%. The growth was 73.4% in [13]; 94.3% in test [14]; 88.6% in [15]; 94.9% in test [16]; 71.6% in [17]; 92.3% in [18].
Regarding `COc1ccc(/C(C)=N/NC(=O)CSc2nc3ccccc3c(=O)n2CCc2ccc(S(N)(=O)=O)cc2)cc1`, the growth was 29.9% in [1]; 49% in test [2]; 32.3% in [3]; -0.117% (active) in [4]; -29.5% (active) in test [5]; 9.28% (active) in [6]. Besides, the growth in test [7] was -26.9% (active); in test [8], -68.1% (active); in [9], 1.74% (active); in test [10], 30.4%; in test [11] it was -21.4% (active); in test [12], -10.9% (active). For the same molecule, the growth is 29.7% in test [13]; 28.3% in test [14]; 28.5% in test [15]; 14.4% in [16]; 25.9% in test [17]; 38.4% in test [18].
`COc1ccc(C(=O)C(CN(C)C)c2ccc(OC)cc2)cc1` (stereo unspecified): the growth in [1] was 89.8%; in test [2], 84.2%; in test [3] it was 93.2%; in test [4] it was 96%; in test [5] it was 86.3%; in test [6], -27.1% (active). Further, the growth was 86.3% in test [7]; 28.6% in test [8]; 7.55% (active) in [9]; 16.3% in [10]; 84.9% in test [11]; 59.4% in test [12]. The growth is 55.8% in test [13]; 60.2% in [14]; 101% in test [15]; 78.8% in test [16]; 45.3% in [17]; 60.6% in [18].
